Source: PubChem BioAssay
This is a sample that favours compounds with a hit; in the whole collection about 12% have one here.
HP1b binding inh: HTS for Inhibitors of HP1-beta Chromodomain Interactions with Methylated Histone Tails; Potency, µM (highest dose often 114 µM), most hits filed as inhibitors; AlphaScreen HP1-beta / biotin-H3K9me3 peptide binding; 0.56% of 390,000 active; Chromobox protein homolog 1 (Homo sapiens), P83916; also: nearly all actives have a fitted effect of over 70% in size
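HP1-beta protein (50 nM final) preincubated 30 min at room temperature with biotinylated H3(1-18)K9me3 peptide (50 nM) in PBS pH 7.4, 0.01% Tween-20, then compound added for 30 min. AlphaScreen streptavidin donor/nickel chelate acceptor beads (10 ug/mL final), 30 min dark, luminescence read.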
BAZ2B inh: qHTS Assay for Inhibitors of BAZ2B; Bromodomain adjacent to zinc finger domain protein 2B (Homo sapiens), Q9UIF8; AlphaScreen BAZ2B-H3K14Ac peptide displacement; Potency, µM (highest dose often 114 µM), usual class: inhibitors; 4.4% of 360,000 active; AID 504333, 2011; also: nearly all actives have a fitted effect of over 60% in size
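AlphaScreen luminescence quantifies BAZ2B engagement of H3K14Ac peptide; the protein and biotinylated peptide are both at 50 nM final, buffer PBS pH 7.4 with 0.01% Tween-20, all steps at room temperature.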
L3MBTL1 block: qHTS Assay for the Inhibitors of L3MBTL1 | Potency, µM (series often up to 57.1 µM), hits mostly inhibitors | 0.66% of 230,000 active | Lethal(3)malignant brain tumor-like protein 1 (Homo sapiens), Q9Y468 | AlphaScreen L3MBTL1–H3K9me1 peptide binding; also: nearly all actives have a fitted effect of over 60% in size
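L3MBTL1 50 nM + b-AHA-H3(1-15)K9me1 75 nM, 30 min RT; compound added, 30 min RT; streptavidin donor/Ni-chelate acceptor beads 10 ug/mL each final, 30 min RT dark; AlphaScreen read.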
Sfp inh: qHTS Assay for Inhibitors of Bacillus subtilis Sfp phosphopantetheinyl transferase (PPTase) | Biochemical Sfp PPTase activity, qHTS | Potency, µM, usual class: inhibitors | 4'-phosphopantetheinyl transferase ffp (Bacillus subtilis), Q9F4F7 | 3.5% of 310,000 active;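 also: the enzyme is Sfp with the accession as filed and its product quenches rhodamine fluorescence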
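Step 1, compound plus 15 nM Sfp-PPTase, 15 min, room temperature. Step 2, add rhodamine-CoA (5 uM) and BHQ-2-YbbR (12.5 uM). Step 3, read 525/598 nm fluorescence at 0 and 30 min.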
JMJD2A Tudor: qHTS Assay for Inhibitors of JMJD2A-Tudor Domain | 4.4% of 390,000 active | Potency, µM (doses to about 114 µM), usual class: inhibitors | AlphaScreen JMJD2A-Tudor / H3K4me3 peptide binding | Lysine-specific demethylase 4A (Homo sapiens), O75164 | AID 504339, 2011; also: nearly all actives have a fitted effect of over 50% in size
G9a inh: qHTS Assay for Inhibitors of Histone Lysine Methyltransferase G9a; G9a H3K9 monomethylation, AlphaScreen, 2 h; Potency, µM (top dose mostly 102 µM), actives largely listed as inhibitors; 8.8% of 350,000 active; AID 504332, 2011; also: nearly all actives have a fitted effect of over 75% in size
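AlphaScreen read-out: biotin-H3K9 peptide (500 nM) methylation by 20 nM enzyme with 20 uM SAM, 2 h at room temperature after 15 min compound preincubation; anti-monomethyl H3K9 antibody plus donor/acceptor beads, 10 min dark.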
A number is an active result; . = inactive; ? = inconclusive; / = no result given; ! = repeats disagree; [ ] = another dose, or the depositor's remark. Calls follow the shape of the dose curve; as a rule, active = well fitted curve in the direction sought with a large enough effect; inconclusive = small, poorly fitted or top-dose-only effect, or another doubt; inactive = no such curve, though single readings can be large; an effect the other way counts as inactive or inconclusive.

SMILES	HP1b binding inh	BAZ2B inh	L3MBTL1 block	Sfp inh	JMJD2A Tudor	G9a inh
O=C(O)c1cc(NCc2cc(O)ccc2O)ccc1O	?	/	/	?	25.1µM	3.55µM
CCN(CC)c1cccc(OC2=NS(=O)(=O)c3ccccc32)c1	.	56µM	.	.	63µM	16µM
O=C1/C(=C\c2cccc([N+](=O)[O-])c2O)SC(=S)N1Cc1ccccc1	?	2µM	/	?	8.91µM	2µM
Cn1c(=O)n(C)c2cc(N3CCOCC3)c(NS(=O)(=O)c3ccc(Br)cc3)cc21	.	50µM	/	/	.	?
CCOC(=O)c1cc2occc2n1CC(=O)N1CCCc2ccccc21	.	79µM	.	79µM	?	?
O=[N+]([O-])c1ccc(-c2nn(-c3ccccc3)cc2/C=N/n2c(-c3ccncc3)n[nH]c2=S)cc1	.	.	/	.	.	?
COCCCNC(=O)c1cc(S(=O)(=O)N2CCOCC2)ccc1SCc1cccc(OC)c1OC	.	.	/	50.1µM	.	31.6µM
Cc1ccc2c(=O)cc(C(=O)Nc3ccc(S(=O)(=O)N4CCCCCC4)cc3)oc2c1	.	.	/	/	.	.
CN(C)c1ccc(CN2CCCC(O)C2)cc1 (configuration not stated)	.	.	.	.	.	.
CN1CCN(c2c(F)cc3c(=O)c(C(=O)O)cn4c3c2SCC4)CC1	.	?	.	.	.	7.94µM!
COC(=O)N/N=C(\C)c1ccc(OC(F)F)cc1	.	.	/	.	.	.
COc1ccc2[nH]c(=O)c(NC(N)=S)nc2c1	.	.	.	35µM	.	.[2.33 µM]
CC1(C)CC(=O)/C(=C(\O)Cc2ccccc2)C(=NCCCCCC(=O)O)C1	.	.	.	.	.	.
O=C1C(Cl)=C(N2CCOCC2)C(=O)N1c1cccc(C(F)(F)F)c1	.	.	.	.	.	79.4µM
CC(C)COc1ccc(C(=O)N(Cc2ccc(N(C)C)cc2)Cc2ccco2)cc1	.	13µM	/	/	14µM	16µM
CC(NC1CCCC1)C(=O)Nc1ccccc1-c1ccccc1 (configuration not stated)	?	79.4µM	.	.	2µM	?
Cc1oc2c(c(C)cc3oc(=O)c(CC(=O)NCCc4ccc(Cl)cc4)c(C)c32)c1C	.	.	/	/	.	.
CCc1cc2c(=O)c(-c3nc4ccccc4n3C)c(COCC(=O)O)oc2cc1O	.	?	.	.	?	.
CCN(c1cccc(C)c1)c1ncnc2nc[nH]c12	.	.	.	.	.	.
Cc1nc(C)c(C(=O)NNS(=O)(=O)c2ccc([N+](=O)[O-])cc2)s1	.	.	.	.	2µM	7.9µM
COC(=O)CN1CCC(=O)c2ccccc2S1(=O)=O	.	/	/	.	.	/
CN1N=C2c3ccccc3CCCC2C1c1ccc(F)cc1 (configuration not stated)	.	.	?	.	.	79µM
CC1=NN(Cc2ccccc2)C(=O)/C1=C\c1ccc(N(C)C)cc1	?	10µM	?	.	?	11.2µM
O=C(Nc1ccc(F)c(Cl)c1)N1CC=C(c2c[nH]c3ccccc23)CC1	.	?	/	/	?	?
CN(C)CCCc1cc(C(=O)Nc2ccc(-c3ccncc3)cc2)ccc1O	/	/	/	.	/	25µM!
SMILES	HP1b binding inh	BAZ2B inh	L3MBTL1 block	Sfp inh	JMJD2A Tudor	G9a inh
COc1ccc(Cl)cc1Nc1ncnc2c1nc1n2CCCC1	.	.	/	/	.	.
COc1cc(/C=C2\CCCc3c2nc2ccccc2c3C(=O)O)cc([N+](=O)[O-])c1O	?	56µM	/	.	?	40µM
CCCc1nnc(NC(=O)c2nc(S(=O)(=O)Cc3ccc(C)cc3)ncc2Cl)s1	.	.	/	.	.	13µM
O=C(Nc1nnc(S(=O)(=O)N2CCCCC2)s1)c1ccc(Cl)cc1	.	?	.	.	.	?
CCC(=O)Nc1nnc(SCC(=O)c2ccc3c(c2)Cc2ccccc2-3)s1	.	.	.	56.2µM	.	?
O=C(O)c1ccccc1N/N=C/C1=C(N2CCOCC2)C(=C\c2ccccc2)/CC1	?	50µM	.	.	?	/
O=C(Nc1ccccc1)c1nc[nH]c1C(=O)N1CCN(c2ccccc2)CC1	.	.	.	/	.	.[0.501 µM]
CN(C)c1ncnc2c1NC1=C(S2)C(=NCCCC(=O)O)CC(C)(C)C1	.	?	.	22.4µM	.	?
CCOC(=O)C1CCCN(C(=O)COC(=O)c2ccc(C#N)cc2)C1 (configuration not stated)	.	.	.	.	.	?
COc1ccc(-c2cc(C(=O)Nc3sc4c(c3C(N)=O)CCC(C)C4)no2)cc1 (configuration not stated)	.	.	/	/	.	.
N#CCCN1CCN(S(=O)(=O)c2cc(Cl)ccc2Cl)CC1	.	.	.	.	.	.
CCN(CC)C(=O)c1sc(NC(=S)N2CCN(C(=O)C3CCCO3)CC2)c(C(=O)OC)c1C (configuration not stated)	.	.	/	.	.	50µM
COc1cc2oc(=O)c(CC(=O)N3CCCCC3)c(C)c2cc1Cl	.	.	/	/	.	.
O=[N+]([O-])c1cc(Cl)c(O)c2ncccc12	?	20µM	/	.	22µM	25µM
CCC1CCCCN1Cc1ccc(OC)c(C)c1C (configuration not stated)	.	?	/	.	.	25.1µM
O=S(=O)(c1ccc(F)cc1)N1CCN(c2nc(-c3ccccc3)nc3ccccc23)CC1	.	/	/	/	.	/
Cc1ccc(-c2cc(C(=O)OCC(=O)N(C)C3CCS(=O)(=O)C3)c3ccccc3n2)o1 (configuration not stated)	.	.	/	20µM	79.4µM	3.98µM
